{"source": "PubChem BioAssay (Tox21)", "note": "Results filed as inconclusive are left out. Calls of active or inactive are those of the source. The call rests on the fitted dose curve; in most records, active means well fitted cell-killing curve with a large enough effect in the repeat runs; inconclusive means weak or mixed curves, or effect the other way; inactive means flat fitted curve, though single readings scatter. On the % scale 0 is the no-effect control and ±100 the full control effect.", "data": [{"assay": "cAMP Responsive Elements (CRE) small molecule agonists, cell-based qHTS assay: qHTS cell viability counter screen (AID 2060914);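 further: viability read after 3 h of compound exposure; nearly all actives have a fitted effect of over 50% in size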", "settings": "CRE-bla HEK293T viability, CellTiter-Glo luminescence, 5 h; series mostly up to 92.4 µM; activity change, negative = cytotoxicity: at the top concentration", "excerpt": "National Center for Advancing Translational Sciences [NCATS]\nDivision of Preclinical Innovation [DPI]\nU.S. Environmental Protection Agency [EPA]\nNational Institutes of Environmental Health Sciences [NIEHS]\nNational Toxicology Program [NTP]\nU.S. Food and Drug Administration [FDA]\nCREB (cyclic-AMP Responsive Element Binding Protein) is a cellular transcription factor. It binds to certain DNA sequences called cAMP Responsive Elements (CRE) and regulates the transcription of the genes. […] This cell line can be used to find agonists/antagonists of the cyclic AMP signaling pathway. The activation of the report gene under culture conditions can be detected by fluorescence intensity. This cell line has been used to screen the Tox21 10K compound library to identify agonists that induce oxidative stress. The cytotoxicity of the Tox21 compound library against the CRE-bla cell line was tested in parallel by measuring the cell viability using CellTiter-Glo assay (Promega, Madison, WI) in the same wells.\nTox21 Assay Protocol Summary:\nCRE-bla Hek 293T cells were suspended in assay medium (DMEM containing 10% dialyzed FBS, 0.1 mM NEAA, 1 mM sodium pyruvate and 25 mM HEPES) and dispensed at 2,000 cells/5 uL /well into 1536-well black wall/clear bottom plates using a Multidrop Combi (ThermoFisher Scientific, Waltham, MA) dispenser. After the assay plates were incubated at 37 C/5% CO2 for 18 hrs, 23 nL of compounds dissolved in DMSO, positive controls or DMSO only was transferred to the assay plate by a pintool workstation (Kalypsys, San Diego, CA). After the plates were incubated at 37 C/5% CO2 for 3 hrs, 1 uL of LiveBLAzer B/G FRET substrate (Invitrogen, Carlsbad, CA) was added to each well using Bioraptr Flying Reagent Dispenser (FRD, Aurora Discovery, San Diego, CA). The plates were incubated at room temperature for 2 h, then fluorescence intensities were measured using an Envision plate reader (PerkinElmer, Shelton, CT) at Excitation 405nm, Emission 460nm and 530nm. The % activity was determined from the ratio of 460nm/530nm. For cell viability readout that measures cytotoxicity, 4 uL /well of CellTiter-Glo reagent was added into the assay plates using Bioraptr FRD. After 30 min incubation at room temperature, the luminescence intensity in the assay plates was measured using a ViewLux (PerkinElmer, Shelton, CT) plate reader.", "values": [{"smiles": "O=C(Nc1ccccc1)c1ccccc1O", "activity change, negative = cytotoxicity": "-10.3% (inactive)"}, {"smiles": "C/C(=C(\\CCO)SS/C(CCO)=C(\\C)N(C=O)Cc1cnc(C)nc1N)N(C=O)Cc1cnc(C)nc1N", "activity change, negative = cytotoxicity": "6.36% [at 42.5 µM] (inactive)"}, {"smiles": "CC1(C)S[C@@H]2[C@H](NC(=O)[C@H](N)c3ccccc3)C(=O)N2[C@H]1C(=O)O", "Potency": "inactive"}, {"smiles": "CC(C)CCCCCCCOC(=O)CCCCC(=O)OCCCCCCCC(C)C", "Potency": "inactive"}, {"smiles": "O=C(O)CC(=O)C(=O)O", "activity change, negative = cytotoxicity": "-11.1% (inactive)"}, {"smiles": "CCN(CC)c1ccc2c(C)cc(=O)oc2c1", "activity change, negative = cytotoxicity": "-5.05% (inactive)"}, {"smiles": "CCCCC(CC)CN1C(=O)C2C3C=CC(C3)C2C1=O", "note": "(stereo not given)", "activity change, negative = cytotoxicity": "-20.9% (inactive)"}, {"smiles": "CCCCCCCCOCCC#N", "activity change, negative = cytotoxicity": "-2.84% (inactive)"}, {"smiles": "Nc1ccn([C@@H]2O[C@H](CO)[C@@H](O)[C@@H]2O)c(=O)n1", "activity change, negative = cytotoxicity": "-0.92% (inactive)"}, {"smiles": "Cc1cccc(C)c1[N+](=O)[O-]", "Potency": "inactive"}, {"smiles": "COc1cc(C(=S)N2CCOCC2)cc(OC)c1OC", "activity change, negative = cytotoxicity": "-28.9% [at 42.5 µM] (inactive)"}, {"smiles": "COc1ccc(C(=O)c2ccccc2O)c(O)c1", "Potency": "inactive"}, {"smiles": "CN(C)CCN1C(=O)c2ccccc2N(C)c2ccccc21", "activity change, negative = cytotoxicity": "-0.241% [at 42.5 µM] (inactive)"}, {"smiles": "C=COCC1CCC(COC=C)CC1", "note": "(stereo not given)", "activity change, negative = cytotoxicity": "9.19% (inactive)"}, {"smiles": "CC1(C)C2=CCCC(C)(C)[C@]23CC[C@H]1C3", "activity change, negative = cytotoxicity": "-21.3% (inactive)"}, {"smiles": "CC(C)=CCCC(C)CC(=O)O", "note": "(stereo not given)", "activity change, negative = cytotoxicity": "7.51% (inactive)"}, {"smiles": "CC(=O)N1C[C@H](O)C[C@H]1C(=O)O", "activity change, negative = cytotoxicity": "3.07% [at 42.5 µM] (inactive)"}, {"smiles": "O=S(=O)(O)c1ccc2cc(O)c(S(=O)(=O)O)cc2c1", "activity change, negative = cytotoxicity": "5.24% (inactive)"}, {"smiles": "Clc1ccccc1-c1nc(-c2ccncc2)no1", "activity change, negative = cytotoxicity": "-15% [at 42.5 µM] (inactive)"}, {"smiles": "O=P(O)(O)O", "Potency": "inactive"}, {"smiles": "CC1(C)CCC[C@]2(C)[C@H]3CC(=O)O[C@]3(C)CC[C@@H]12", "activity change, negative = cytotoxicity": "-19.7% (inactive)"}, {"smiles": "CCC(C)(C)c1cc(O)c(C(C)(C)CC)cc1O", "activity change, negative = cytotoxicity": "0.0459% (inactive)"}, {"smiles": "CC(CCc1ccccc1)NCC(O)c1ccc(O)c(C(N)=O)c1", "note": "(stereo not given)", "activity change, negative = cytotoxicity": "16.3% (inactive)"}, {"smiles": "CCc1nccnc1CC", "activity change, negative = cytotoxicity": "11.2% [at 18.9 µM] (inactive)"}, {"smiles": "CC(=O)CCC=C(C)C", "Potency": "inactive"}, {"smiles": "CN(C)CCN(Cc1ccc(Cl)cc1)c1ccccn1", "activity change, negative = cytotoxicity": "-11.1% [at 42.5 µM] (inactive)"}, {"smiles": "CCN(CC)c1ccc(C(=C2C=CC(=[N+](CC)CC)C=C2)c2cc(S(=O)(=O)O)ccc2S(=O)(=O)[O-])cc1", "activity change, negative = cytotoxicity": "-13.7% [at 42.5 µM] (inactive)"}, {"smiles": "COc1cc2c(cc1OC)C(=O)CC2", "activity change, negative = cytotoxicity": "0.195% [at 42.5 µM] (inactive)"}, {"smiles": "Nc1ccc(C(=O)NCC(=O)O)cc1", "activity change, negative = cytotoxicity": "-8.9% [at 42.5 µM] (inactive)"}, {"smiles": "NC(=O)Nc1nc2ccccc2[nH]1", "activity change, negative = cytotoxicity": "3.06% (inactive)"}, {"smiles": "COCCC(=O)OC", "activity change, negative = cytotoxicity": "-11.7% (inactive)"}, {"smiles": "CCCCCCCCS", "activity change, negative = cytotoxicity": "14.9% (inactive)"}, {"smiles": "CO[C@H]1O[C@H](CO)[C@@H](O)[C@H](O)[C@H]1O", "activity change, negative = cytotoxicity": "-1.32% (inactive)"}, {"smiles": "Cc1ccc(-c2ncc(Cl)cc2-c2ccc(S(C)(=O)=O)cc2)cn1", "activity change, negative = cytotoxicity": "1.89% [at 42.5 µM] (inactive)"}, {"smiles": "C#CC1(O)CC[C@H]2[C@@H]3CCC4=CCCC[C@@H]4[C@H]3CC[C@@]21C", "note": "(stereo not given in full)", "activity change, negative = cytotoxicity": "10.9% [at 42.5 µM] (inactive)"}, {"smiles": "O=S1(=O)OC(c2ccc(O)cc2)(c2ccc(O)cc2)c2ccccc21", "Potency": "inactive"}, {"smiles": "N[C@H]1CN(c2c(F)cc3c(=O)c(C(=O)O)cn(C4C[C@H]4F)c3c2Cl)CC12CC2", "note": "(stereo not given in full)", "activity change, negative = cytotoxicity": "-24.2% [at 42.5 µM] (inactive)"}, {"smiles": "C=C(C)C(=O)OCC(O)CO", "note": "(stereo not given)", "activity change, negative = cytotoxicity": "-0.209% [at 42.5 µM] (inactive)"}, {"smiles": "Cc1ccc(S(=O)(=O)N=C=O)cc1", "Potency": "inactive"}, {"smiles": "Cc1ccc(O)c(-n2nc3ccccc3n2)c1", "activity change, negative = cytotoxicity": "-27.5% [at 42.5 µM] (inactive)"}]}]}
